Reference: PubChem BioAssay AID1159580 (chemical genetic matrix, 2015)
About 2,000 (36%) of roughly 5,500 compounds were called active. Inconclusive results (about 18%) are left out. No stated cut-off is given here; in the data, active means normalized growth mostly below about 0.91 (no sharp cut-off); inconclusive means no clear call, values can overlap the other calls; inactive means mostly above about 0.92. The list shows a part of the results.

Assay: chemical genetic growth profiling, strain panel (AID 1159580);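 further: tested at 20 µM; growth read once vehicle control cultures reached saturation at 30 °C; 1 = growth at the plate median or of vehicle wells; lower values mean less growth of the strain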
Conditions: growth OD

Measured: normalized growth

CC1=C(C(=O)O)N2C(=O)[C@@H](NC(=O)[C@H](N)C3=CCC=CC3)C2SC1 (some centres not stated)
inactive: S. cerevisiae deletion strains, locus YJR066W, strain TOR1, active compounds read low 0.974 | S. cerevisiae deletion strains, locus YKL009W, strain mrt4, active compounds read low 1 | S. cerevisiae deletion strains, locus YKL068W, active compounds read low 0.979 | S. cerevisiae deletion strains, locus YKL085W, strain MDH1 (second series), active compounds read low 0.978 | S. cerevisiae deletion strains, locus YKL085W, strain MDH1, active compounds read low 0.978 | S. cerevisiae deletion strains, locus YKL160W, strain elf1, active compounds read low 1 | S. cerevisiae deletion strains, locus YKR001C, strain vps1, active compounds read low 0.994 | S. cerevisiae deletion strains, locus YKR026C, strain gcn3, active compounds read low 1.02 | S. cerevisiae deletion strains, locus YKR091W, strain srl3, active compounds read low 1.01 | S. cerevisiae deletion strains, locus YLL001W, strain dnm1, active compounds read low 0.998 | S. cerevisiae deletion strains, locus YLL026W, active compounds read low 1.02 | S. cerevisiae deletion strains, locus YLL041C, strain sdh2, active compounds read low 1.02 | S. cerevisiae deletion strains, locus YLR027C, strain aat2, active compounds read low 1.02 | S. cerevisiae deletion strains, locus YLR039C, strain RIC1, active compounds read low 0.983 | S. cerevisiae deletion strains, locus YLR058C, strain SHM2, active compounds read low 0.974 | S. cerevisiae deletion strains, locus YLR102C, strain apc9, active compounds read low 1 | S. cerevisiae deletion strains, locus YLR113W, strain HOG1, active compounds read low 0.968 | S. cerevisiae deletion strains, locus YLR221C, strain rsa3, active compounds read low 1.02 | S. cerevisiae deletion strains, locus YLR258W, strain gsy2, active compounds read low 1.03 | S. cerevisiae deletion strains, locus YLR262C, strain YPT6 (second series), active compounds read low 1.04 | S. cerevisiae deletion strains, locus YLR262C, strain YPT6, active compounds read low 0.924 | S. cerevisiae deletion strains, locus YLR268W, strain sec22, active compounds read low 1 | S. cerevisiae deletion strains, locus YLR320W, strain mms22, active compounds read low 1.01 | S. cerevisiae deletion strains, locus YLR330W, strain CHS5, active compounds read low 0.986 | S. cerevisiae deletion strains, locus YLR342W, strain FKS1 (second series), active compounds read low 1.03 | S. cerevisiae deletion strains, locus YLR342W, strain FKS1, active compounds read low 1.01 | S. cerevisiae deletion strains, locus YLR357W, strain rsc2, active compounds read low 1.04 | S. cerevisiae deletion strains, locus YLR370C, strain arc18, active compounds read low 1.03 | S. cerevisiae deletion strains, locus YLR371W, strain rom2, active compounds read low 0.999 | S. cerevisiae deletion strains, locus YLR384C, strain iki3, active compounds read low 1.02 | S. cerevisiae deletion strains, locus YLR418C, strain cdc73, active compounds read low 1.01 | S. cerevisiae deletion strains, locus YML016C, strain PPZ1, active compounds read low 0.986 | S. cerevisiae deletion strains, locus YML032C, strain rad52, active compounds read low 0.995 | S. cerevisiae deletion strains, locus YML120C, strain ndi1, active compounds read low 1.02 | S. cerevisiae deletion strains, locus YML124C, strain tub3, active compounds read low 0.995 | S. cerevisiae deletion strains, locus YMR058W, strain fet3, active compounds read low 1.02 | S. cerevisiae deletion strains, locus YMR078C, strain ctf18, active compounds read low 0.994 | S. cerevisiae deletion strains, locus YMR125W, strain sto1, active compounds read low 0.996 | S. cerevisiae deletion strains, locus YMR129W, active compounds read low 1.02 | S. cerevisiae deletion strains, locus YMR205C, strain PFK2, active compounds read low 1.04 | S. cerevisiae deletion strains, locus YMR223W, strain ubp8, active compounds read low 1.01 | S. cerevisiae deletion strains, locus YMR231W, strain pep5, active compounds read low 1 | S. cerevisiae deletion strains, locus YMR263W, strain SAP30, active compounds read low 1 | S. cerevisiae deletion strains, locus YMR307W, strain GAS1, active compounds read low 0.933 | S. cerevisiae deletion strains, locus YNL067W, strain RPL9B, active compounds read low 1.02 | S. cerevisiae deletion strains, locus YNL071W, strain lat1, active compounds read low 1.02 | S. cerevisiae deletion strains, locus YNL153C, strain GIM3, active compounds read low 1.02 | S. cerevisiae deletion strains, locus YNL183C, strain NPR1, active compounds read low 0.933 | S. cerevisiae deletion strains, locus YNL209W, strain ssb2, active compounds read low 1.03 | S. cerevisiae deletion strains, locus YNL233W, strain BNI4, active compounds read low 1.03 | S. cerevisiae deletion strains, locus YNL248C, strain rpa49, active compounds read low 1.05 | S. cerevisiae deletion strains, locus YNL250W, strain rad50, active compounds read low 1 | S. cerevisiae deletion strains, locus YNL271C, strain bni1, active compounds read low 1 | S. cerevisiae deletion strains, locus YNL298W, strain CLA4, active compounds read low 0.999 | S. cerevisiae deletion strains, locus YNL307C, strain MCK1, active compounds read low 0.995 | S. cerevisiae deletion strains, locus YNL322C, strain KRE1 (second series), active compounds read low 1.01 | S. cerevisiae deletion strains, locus YNR049C, strain mso1, active compounds read low 1.02 | S. cerevisiae deletion strains, locus YNR052C, strain pop2, active compounds read low 0.996 | S. cerevisiae deletion strains, locus YOL012C, strain htz1 0.951 | S. cerevisiae deletion strains, locus YOL147C, strain pex11, active compounds read low 0.997 | S. cerevisiae deletion strains, locus YOR001W, strain rrp6, active compounds read low 1.02 | S. cerevisiae deletion strains, locus YOR061W, strain CKA2, active compounds read low 0.968 | S. cerevisiae deletion strains, locus YOR069W, strain VPS5, active compounds read low 0.976 | S. cerevisiae deletion strains, locus YOR070C, strain gyp1, active compounds read low 1.02 | S. cerevisiae deletion strains, locus YOR080W, strain dia2, active compounds read low 1.03 | S. cerevisiae deletion strains, locus YOR083W, strain WHI5, active compounds read low 0.993 | S. cerevisiae deletion strains, locus YOR106W, strain vam3, active compounds read low 1.04 | S. cerevisiae deletion strains, locus YOR136W, strain idh2, active compounds read low 0.984 | S. cerevisiae deletion strains, locus YOR144C, strain elg1, active compounds read low 0.995 | S. cerevisiae deletion strains, locus YOR184W, strain ser1, active compounds read low 0.992 | S. cerevisiae deletion strains, locus YOR231W, strain MKK1, active compounds read low 0.979 | S. cerevisiae deletion strains, locus YOR265W, strain rbl2, active compounds read low 1.02 | S. cerevisiae deletion strains, locus YOR270C, strain vph1, active compounds read low 1.07 | S. cerevisiae deletion strains, locus YOR290C, strain snf2, active compounds read low 1.02 | S. cerevisiae deletion strains, locus YOR316C, strain cot1, active compounds read low 0.991 | S. cerevisiae deletion strains, locus YPL051W, strain arl3, active compounds read low 1.01 | S. cerevisiae deletion strains, locus YPL078C, strain atp4, active compounds read low 1.02 | S. cerevisiae deletion strains, locus YPL106C, strain sse1, active compounds read low 1.03 | S. cerevisiae deletion strains, locus YPL240C, strain hsp82, active compounds read low 1.01 | S. cerevisiae deletion strains, locus YPL241C, strain CIN2, active compounds read low 0.989 | S. cerevisiae deletion strains, locus YPL256C, strain CLN2, active compounds read low 0.956 | S. cerevisiae deletion strains, locus YPR119W, strain clb2, active compounds read low 0.995 | S. cerevisiae deletion strains, locus YPR141C, strain kar3, active compounds read low 0.988 | S. cerevisiae deletion strains, locus YPR163C, strain tif3, active compounds read low 0.995 | S. cerevisiae deletion strains, locus YPR167C, strain met16, active compounds read low 0.998 | S. cerevisiae deletion strains, strain wtn01, active compounds read low 1.04 | S. cerevisiae strains, strain wild type, active compounds read low 0.985
